# Data taken from the supplement of paper PMC6658780.
# Counter-ions that a name gives are not always drawn. ± gives the standard deviation of the averaged measurements.
# Test system: Klebsiella pneumoniae KPC-119
# Experiment: percent growth inhibition of drug alone vs DMSO control; higher = more growth inhibition
# Conditions: antibiotic (0.125x MIC): none (0.1% DMSO); 20 µM
row,SMILES,percent growth inhibition of drug alone [%]
1,Clc1ccc(CCC(Cn2ccnc2)Sc2c(Cl)cccc2Cl)cc1 (configuration not stated) [Butoconazole nitrate],2.34 ± 3.2
2,Cc1cc(C(C)(C)CC(C)(C)C)ccc1OCCOCC[N+](C)(C)Cc1ccccc1 [Methyl benzethonium chloride],-2.28 ± 0.9
3,CC(=O)OC[C@H]1O[C@@H]([S-])[C@H](OC(C)=O)[C@@H](OC(C)=O)[C@@H]1OC(C)=O.CCP(CC)CC.[Au+] [Auranofin],50.22 ± 0.3
4,CO[C@H]1/C=C/O[C@@]2(C)Oc3c(C)c(O)c4c(O)c(c(/C=N/N5CCN(C6CCCC6)CC5)c(O)c4c3C2=O)NC(=O)/C(C)=C\C=C\[C@H](C)[C@H](O)[C@@H](C)[C@@H](O)[C@@H](C)[C@H](OC(C)=O)[C@@H]1C [Rifapentine],34.82 ± 0.22
5,CN(C)c1ccc(O)c2c1C[C@H]1C[C@H]3[C@H](N(C)C)C(O)=C(C(N)=O)C(=O)[C@@]3(O)C(O)=C1C2=O [Minocycline hydrochloride],52.8 ± 2.3
6,NC[C@@H]1O[C@H](O[C@H]2[C@@H](O)[C@H](O[C@@H]3[C@@H](O)[C@H](N)C[C@H](N)[C@H]3O[C@H]3O[C@H](CO)[C@@H](O)[C@H](O)[C@H]3N)O[C@@H]2CO)[C@H](N)[C@@H](O)[C@@H]1O [Paromomycin sulfate],41.3 ± 0.58
7,Oc1c(Cl)cc(Cl)c(Cl)c1Cc1c(O)c(Cl)cc(Cl)c1Cl [Hexachlorophene],18.8 ± 7.5
8,CO[C@@]1(NC(=O)Cc2cccs2)C(=O)N2C(C(=O)O)=C(COC(N)=O)CS[C@@H]21 [Cefoxitin sodium salt],7.08 ± 6.2
9,OC(c1cc(C(F)(F)F)nc2c(C(F)(F)F)cccc12)C1CCCCN1 (configuration not stated) [Mefloquine hydrochloride],-2.15 ± 1.1
10,COc1cccc2c1C(=O)c1c(O)c3c(c(O)c1C2=O)C[C@@](O)(C(=O)CO)C[C@@H]3O[C@H]1C[C@H](N)[C@@H](O)[C@H](C)O1 [Epirubicin hydrochloride],-0.106 ± 4.7
11,CCCCOC(=O)c1ccc(N)cc1 [Butamben],-0.688 ± 0.36
12,CO[C@H]1/C=C/O[C@@]2(C)Oc3c(C)c(O)c4c(c3C2=O)C2=NC3(CCN(CC(C)C)CC3)NC2=C(NC(=O)/C(C)=C\C=C\[C@H](C)[C@H](O)[C@@H](C)[C@@H](O)[C@@H](C)[C@H](OC(C)=O)[C@@H]1C)C4=O [Rifabutin],73.8 ± 3.7
13,O=C1OCCN1/N=C/c1ccc([N+](=O)[O-])o1 [Furazolidone],39.8 ± 1.6
14,CN[C@@H]1[C@@H](O[C@H]2O[C@H](CO)[C@@H](N)[C@H](O)[C@H]2O)OC2C[C@@H](N)[C@@H](O[C@H]3[C@H](O)[C@@H](O)[C@H](N)C[C@@H]3N)OC2[C@@H]1O (some centres not stated) [Apramycin],52.9 ± 1.4
15,O=C(O)c1cn(-c2ccc(F)cc2)c2cc(N3CCNCC3)c(F)cc2c1=O [Sarafloxacin],98.9 ± 1.1
16,OCCOCCN1CCN(C2=Nc3ccccc3Sc3ccccc32)CC1 [Quetiapine hemifumarate],-3.25 ± 2.9
17,CO[C@H]1/C=C/O[C@@]2(C)Oc3c(C)c(O)c4c(O)c(c5c(nc6cc(C)ccn65)c4c3C2=O)NC(=O)/C(C)=C\C=C\[C@H](C)[C@H](O)[C@@H](C)[C@@H](O)[C@@H](C)[C@H](OC(C)=O)[C@@H]1C [Rifaximin],71.9 ± 2.4
18,CCCCCCCCCCCCCCCC[N+](C)(C)CCN(Cc1ccc(OC)cc1)c1ncccn1 [Thonzonium bromide],2.72 ± 1.4
19,CC[C@H]1OC(=O)[C@H](C)[C@@H](O[C@H]2C[C@@](C)(OC)[C@@H](O)[C@H](C)O2)[C@H](C)[C@@H](O[C@@H]2O[C@H](C)C[C@H](N(C)C)[C@H]2O)[C@](C)(O)C[C@@H](C)CN(C)[C@H](C)[C@@H](O)[C@]1(C)O [Azithromycin],21.1 ± 1
20,O=c1[nH]c(=O)n([C@H]2C[C@H](O)[C@@H](CO)O2)cc1F [Floxuridine],92.8 ± 5.4

# Test system: Klebsiella pneumoniae NCTC-13439
# Experiment: as above
# Conditions: antibiotic (0.125x MIC): none (0.1% DMSO); 7 µM
row,SMILES,percent growth inhibition of drug alone [%]
1,CC(=O)OC[C@H]1O[C@@H]([S-])[C@H](OC(C)=O)[C@@H](OC(C)=O)[C@@H]1OC(C)=O.CCP(CC)CC.[Au+] [Auranofin],9.98 ± 8.3
2,CO[C@H]1/C=C/O[C@@]2(C)Oc3c(C)c(O)c4c(O)c(c(/C=N/N5CCN(C6CCCC6)CC5)c(O)c4c3C2=O)NC(=O)/C(C)=C\C=C\[C@H](C)[C@H](O)[C@@H](C)[C@@H](O)[C@@H](C)[C@H](OC(C)=O)[C@@H]1C [Rifapentine],6.76 ± 7.4
3,CN(C)c1ccc(O)c2c1C[C@H]1C[C@H]3[C@H](N(C)C)C(O)=C(C(N)=O)C(=O)[C@@]3(O)C(O)=C1C2=O [Minocycline hydrochloride],3.05 ± 3.2
4,NC[C@@H]1O[C@H](O[C@H]2[C@@H](O)[C@H](O[C@@H]3[C@@H](O)[C@H](N)C[C@H](N)[C@H]3O[C@H]3O[C@H](CO)[C@@H](O)[C@H](O)[C@H]3N)O[C@@H]2CO)[C@H](N)[C@@H](O)[C@@H]1O [Paromomycin sulfate],11.4 ± 2.6
5,CO[C@H]1/C=C/O[C@@]2(C)Oc3c(C)c(O)c4c(c3C2=O)C2=NC3(CCN(CC(C)C)CC3)NC2=C(NC(=O)/C(C)=C\C=C\[C@H](C)[C@H](O)[C@@H](C)[C@@H](O)[C@@H](C)[C@H](OC(C)=O)[C@@H]1C)C4=O [Rifabutin],5.74 ± 2.1
6,O=C1OCCN1/N=C/c1ccc([N+](=O)[O-])o1 [Furazolidone],17.5 ± 3
7,CN[C@@H]1[C@@H](O[C@H]2O[C@H](CO)[C@@H](N)[C@H](O)[C@H]2O)OC2C[C@@H](N)[C@@H](O[C@H]3[C@H](O)[C@@H](O)[C@H](N)C[C@@H]3N)OC2[C@@H]1O (some centres not stated) [Apramycin],4.78 ± 15
8,O=C(O)c1cn(-c2ccc(F)cc2)c2cc(N3CCNCC3)c(F)cc2c1=O [Sarafloxacin],19.6 ± 1.8
9,OCCOCCN1CCN(C2=Nc3ccccc3Sc3ccccc32)CC1 [Quetiapine hemifumarate],-15.6 ± 19
10,CO[C@H]1/C=C/O[C@@]2(C)Oc3c(C)c(O)c4c(O)c(c5c(nc6cc(C)ccn65)c4c3C2=O)NC(=O)/C(C)=C\C=C\[C@H](C)[C@H](O)[C@@H](C)[C@@H](O)[C@@H](C)[C@H](OC(C)=O)[C@@H]1C [Rifaximin],1.28 ± 0.063
11,CC[C@H]1OC(=O)[C@H](C)[C@@H](O[C@H]2C[C@@](C)(OC)[C@@H](O)[C@H](C)O2)[C@H](C)[C@@H](O[C@@H]2O[C@H](C)C[C@H](N(C)C)[C@H]2O)[C@](C)(O)C[C@@H](C)CN(C)[C@H](C)[C@@H](O)[C@]1(C)O [Azithromycin],55.2 ± 6.6
12,O=c1[nH]c(=O)n([C@H]2C[C@H](O)[C@@H](CO)O2)cc1F [Floxuridine],43.4 ± 0.88
